A selection: hits, their analogues and other compounds. The true share with any hit is near 1.4%.
NFkB transloc pot: enhances IL-1B driven NFkB nuclear translocation | activation, % at 2 µM | hit rate 0.3% among 94,000 | AID 819 | HUVEC IL-1B NFkB p65 nuclear translocation imaging;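 active means activation above 40%, about the mean plus 3 SD, also judged a hit on visual image review; inconclusive means activation above 40% but not a hit on visual review; inactive means activation not above 40% and no visual hit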;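 further: percent activation is computed from the nuclear over cytoplasmic p65 intensity ratio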
HUVEC tox IL1B: toxic to HUVEC cells under IL-1B stimulation; HUVEC cell count loss, Hoechst imaging, IL-1B stimulated; cell count reduction, % at 2 µM; hit rate 0.41% among 94,000; AID 845;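 active means cell count reduction more than 3 SD above the screen-wide mean, cut at about 70% in these data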;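 further: normalized per plate to untreated control cells as the no-loss baseline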
IL1B NFkB inh: blocks IL-1B driven NFkB nuclear translocation in HUVEC cells; HUVEC IL-1B NFkB p65 nuclear translocation imaging; inhibition, % at 2 µM; hit rate 0.43% among 94,000; AID 796;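 active means inhibition above about 30% together with a positive call from visual inspection of the well image, limit read from the data; inconclusive means inhibition above a set limit but visual check negative; inactive means inhibition not above a set limit, visual check negative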;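 further: nuclear over cytoplasmic p65 intensity ratio measured by imaging; 0% = IL-1B stimulated DMSO wells and 100% = unstimulated DMSO wells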
Phagocyt inh: inhibitors of macrophage phagocytosis | J774A.1 macrophage IgG-bead phagocytosis, imaging | inhibition, % at 5 µM | hit rate 0.07% among 110,000 | AID 1029;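 active means inhibition above the mean of the plate negative controls plus 5 SD, cut at about 13% in these data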;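 further: phagocytic index as fraction of beads internalized from green versus red external bead signal; plate controls were DMSO negative control for no effect and cytochalasin-D positive control for full effect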
PTK2B oligo ant: Pyk2 (human) oligomerization antagonism; z-score (the deposit names both 25 µM and 10 µM); AID 1347419; hit rate 0.83% among 99,000; Q14289; Q293 cells, Pyk2 FERM NanoBiT luminescence; active compounds read low;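 active means Z-score of -3 or lower, scaled per plate to the spread of control and sample wells; inactive means z-score above -3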;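 further: negative z-score means lost luminescence so less FERM oligomerization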
Active calls of the source: *; ? = inconclusive; · = no result shown; [ ] = remark or other dose.

SMILES	NFkB transloc pot	HUVEC tox IL1B	IL1B NFkB inh	Phagocyt inh	PTK2B oligo ant
Cc1nn(C)c(C)c1S(=O)(=O)N1CCCC(C(=O)NC2CCCCCC2)C1 (stereo not drawn)	·	·	·	0	·
CCc1c(C)nc2c(OC)cccc2c1SCCC(=O)O	·	·	·	37*[artifact]	·
O=C(NC1CCCC1)C1CC(=O)N(C2CCCCCCC2)C1 (stereo not drawn)	15	-14	-15	·	-0.15
CC(=O)Nc1nnc(-c2ccc3c(c2)CCCC3)o1	-3	6	3	0	·
O=C1CC(C(=O)Nc2ccc(Br)cc2)C2(CCCC2)O1 (stereo not drawn)	-25	82*	25	0	·
O=C(Nc1ccc(Cl)cc1F)c1ccc(COc2c(F)c(F)c(F)c(F)c2F)o1	-8	-4	8	0	1.5
O=S(=O)(Nc1ccncc1)c1ccc(Cl)cc1	1	-2	-1	-1	-0.37
COc1ccc(OC)c(NC(=O)Cn2cc(C#N)c3ccccc32)c1	16	-10	-16	5	-1.3
Oc1ccc(-n2cnnn2)cc1	-2	89*	2	0	1.6
CCOc1cc(NC(=O)C2CC2)c(OCC)cc1NC(=O)c1ccccn1	?	1	-48	-1	-3.2*
CCCn1c(=O)c(C(=O)NCc2ccccn2)c(O)c2ccccc21	0	85*	0	-1	-1.5
CNC(=S)NNC(=O)c1cccn(Cc2ccc(Cl)c(Cl)c2)c1=O	12	-27	-12	·	0.09
CCOC(=O)c1cnc2ccc(OC)cc2c1Nc1ccc2c(c1)OCCO2	4	-23	-4	0	-4*
O=C(NCc1ccco1)c1ccc(COc2ccccc2Cl)cc1	-3	-2	3	1	-0.01
Cc1ccc(NC(=O)COC(=O)CCC(=O)c2cccs2)cc1S(=O)(=O)N1CCOCC1	48*	-18	-48	0	0.67
Cc1ccc2nc(NC(=O)CNS(=O)(=O)c3ccc(Br)s3)sc2c1	-5	-15	5	-1	-0.31
COc1ccc(Cl)cc1NC(=O)CC(C)c1ccccc1 (stereo not drawn)	-97	80*	97*	·	-0.36
CC1=C(C(=O)Nc2ccccc2)C(c2ccncc2)C(C#N)=C(SCC(=O)NC2CC2)N1 (stereo not drawn)	13	8	-13	0	-0.47
COc1cc2c(cc1NC(=O)c1cccc(Br)c1)CCCC2	3	8	-3	2	0.13
COc1ccc(CCNC(=O)C2CC(=O)N(c3ccccc3)C2)cc1OC (stereo not drawn)	-4	88*	4	0	-0.66
CN1/C(=C/C(=O)c2nc(S(C)(=O)=O)ncc2Cl)C(C)(C)c2ccccc21	-8	-2	8	5	-3.8*
Cc1nc2ccccc2nc1OCC(=O)N1CCN(c2ccccc2)CC1	-7	-2	7	0	0.64
Clc1ccccc1Oc1cnc2ccccc2n1	-3	-10	3	-1	0.63
Cc1nnc(NC(=O)c2ccccc2C(=O)O)s1	-9	-3	9	2	0.78
C=CCOC(=O)C1=C(C)NC(SC)=C(C#N)C1c1ccc(OCC)cc1 (stereo not drawn)	0	2	0	-1	-3.1*
SMILES	NFkB transloc pot	HUVEC tox IL1B	IL1B NFkB inh	Phagocyt inh	PTK2B oligo ant
Cc1onc(-c2ccccc2Cl)c1C(=O)Nc1cc(=O)n(C)c(=O)n1C	-18	89*	18	·	-0.05
O=C(Cn1nnc2c(cnn2-c2ccc(F)cc2)c1=O)c1ccccc1F	1	92*	-1	-1	0.9
CCc1nc2ccccc2c(C(=O)OCC(=O)Nc2ccc(S(=O)(=O)N3CCOCC3)cc2)c1C	·	·	·	0	-4.4*
COCc1cc(C)c2c(N)c(C#N)sc2n1	-31	21	31*	-2	1.5
C=CCN1C(=O)C(Cc2ccc(C)cc2)S/C1=N/N=C/c1ccco1 (stereo not drawn)	-5	-29	5	0	-0.28
O=C(CSc1nnnn1-c1ccccc1)N1CCN(C(=O)c2ccco2)CC1	-8	20	8	-2	-0.73
COc1ccc(S(=O)(=O)Nc2ccc3c(c2)COC3=O)cc1OC	0	13	0	0	-0.08
CCN(c1ccc(OC)cc1)S(=O)(=O)c1ccc2c(c1)CCN2C(=O)CCC(=O)O	4	-14	-4	-1	-0.54

Screening results from PubChem.
